The list is not random: actives were taken first. Their share in the collection is about 5.4%.
Six1-Eya2 inh = Six1/Eya2 interaction inhibition; 0.56% of 360,000 active; activity change, % (test concentration not listed); Q15475+O00167; AlphaScreen GST-Six1/His-Eya2 binding, biochemical; hits give low values; in the data active = activity change below about -65%; inconclusive = mostly about -30% to -63%
Target sequence (O00167 whole entry, looked up): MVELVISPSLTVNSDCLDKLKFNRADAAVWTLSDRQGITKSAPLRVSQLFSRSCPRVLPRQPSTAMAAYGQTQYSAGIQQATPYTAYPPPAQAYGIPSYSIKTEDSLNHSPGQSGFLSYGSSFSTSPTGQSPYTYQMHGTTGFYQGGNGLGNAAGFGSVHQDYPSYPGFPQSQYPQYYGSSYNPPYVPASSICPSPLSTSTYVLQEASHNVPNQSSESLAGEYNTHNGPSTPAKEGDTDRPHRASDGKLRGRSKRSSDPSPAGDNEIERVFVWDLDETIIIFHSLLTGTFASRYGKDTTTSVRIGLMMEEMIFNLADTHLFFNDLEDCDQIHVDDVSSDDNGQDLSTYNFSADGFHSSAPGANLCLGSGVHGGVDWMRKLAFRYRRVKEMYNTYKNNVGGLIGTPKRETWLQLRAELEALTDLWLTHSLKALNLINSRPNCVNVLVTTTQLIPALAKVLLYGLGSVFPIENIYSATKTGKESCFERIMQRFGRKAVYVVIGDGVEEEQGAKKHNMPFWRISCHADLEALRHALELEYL
Target sequence (Q15475 whole entry, looked up): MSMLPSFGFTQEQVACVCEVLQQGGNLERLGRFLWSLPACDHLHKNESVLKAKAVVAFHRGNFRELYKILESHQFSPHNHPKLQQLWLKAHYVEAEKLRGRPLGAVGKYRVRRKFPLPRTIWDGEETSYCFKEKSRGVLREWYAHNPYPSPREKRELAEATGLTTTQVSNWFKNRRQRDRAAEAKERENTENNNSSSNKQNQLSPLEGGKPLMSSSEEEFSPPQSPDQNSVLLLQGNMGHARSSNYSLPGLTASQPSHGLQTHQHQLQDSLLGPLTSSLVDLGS
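Homogeneous AlphaScreen proximity assay pairing GST-Six1 with His-tagged Eya2 (added as 5X mix: 250 nM and 500 nM) in 50 mM Tris pH 8.0, 300 mM NaCl, 1 mM TCEP. Glutathione donor and nickel acceptor beads; 1 h, 37 °C, dark.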
CtBP-E1A inh = inhibitors of CtBP/E1A interaction | AlphaScreen GST-E1A/His-CtBP binding, 1536-well; hits give low values | activity change, % (test concentration not listed) | 0.49% of 340,000 active | AID 651724; in the data active = activity change below about -65%; inconclusive = mostly about -30% to -63%
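AlphaScreen with 125 nM GST-E1A and 125 nM His-CtBP (5X stocks) in Tris pH 8.0, 300 mM NaCl, BSA, Tween 20, TCEP. Compounds preincubated 2 h at 37 deg C, then glutathione donor/nickel acceptor beads added for 1 h at 37 deg C in dark.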
RORgamma inh = inhibitors of mouse ROR gamma transcriptional activity; AID 2551; Potency, µM (doses to about 53.6 µM), actives largely listed as inhibitors; Drosophila S2 Gal4-RORgamma UAS-luciferase reporter, 20 h; 5.4% of 310,000 active; also: nearly all actives have a fitted effect of over 60% in size
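Compounds are pin-transferred onto Drosophila Schneider cells expressing a copper-inducible Gal4–ROR gamma transactivation domain fusion. After 1 hr, copper sulfate is added to 700 uM final; luciferase is read 20 hr later.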
p53 reactivator = re-activators of mutant p53; 0.063% of 320,000 active; H1299 p53-A138V BP100-luciferase reporter, luminescence, 24 h; Potency, µM (titrated, usually from 92.2 µM), hits mostly activators; AID 504706; also: nearly all actives have a fitted effect of over 45% in size
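p53-null H1299 cells stably carrying temperature-sensitive p53-A138V and a BP100-luciferase reporter were pinned with compounds (4-point, 1:5 series) and held 24 hrs at 37 deg C. Luminescence was read 10 min after detection reagent.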
Gal4-VP16 FLuc = counter-screen for ROR gamma inhibitors: Gal4-VP16 reporter; Drosophila S2 Gal4-VP16 UAS-luciferase, luminescence, 20 h; 3.5% of 310,000 active; Potency, µM (top dose mostly 53.6 µM), hits mostly inhibitors;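 also: Gal4-VP16 expression switched on by copper sulfate through the metallothionein promoter; nearly all actives have a fitted effect of over 50% in size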
Large screens that a line does not name were inactive; ! = repeats disagree. Unless noted, calls follow the shape of the dose curve; as a rule, active = well fitted curve in the direction sought with a large enough effect; inconclusive = small, poorly fitted or top-dose-only effect, or another doubt; inactive = no such curve, though single readings can be large; an effect the other way counts as inactive or inconclusive.

Nc1ccc(O)c2c1C(=O)c1ccccc1C2=O	Six1-Eya2 inh -85, CtBP-E1A inh -86
O=[N+]([O-])c1cccc(COc2ncnc3cc([N+](=O)[O-])ccc23)c1	Six1-Eya2 inh -72, CtBP-E1A inh -88
Cc1cc(C)n(-c2nc3ccccc3c(=O)n2OCC(C)C)n1	RORgamma inh inconclusive
O=C(COc1nc2ccccc2nc1N1CCOCC1)Nc1cccc(S(=O)(=O)N2CCCCC2)c1	RORgamma inh inconclusive
O=C(/C(=C/c1ccc(Cl)cc1)c1nc2ccccc2[nH]1)c1ccccc1	RORgamma inh 4.5µM, Gal4-VP16 FLuc 10µM
O=C(NC(=S)NCCO)c1sc2ccccc2c1Cl	RORgamma inh 11µM
COc1cc2c(cc1OC)-c1cc(Nc3ccccc3C)nc(=O)n1CC2	Six1-Eya2 inh inconclusive, CtBP-E1A inh inconclusive
Clc1ccc(CNc2ccc(CNc3ncn[nH]3)cc2)cc1	none
Cc1ccc(S(=O)(=O)c2ccc([N+](=O)[O-])cn2)cc1	RORgamma inh 3.2µM, Gal4-VP16 FLuc 3.5µM
Cc1ccc(NC(=O)CSc2n[nH]c(-c3ccccn3)n2)cc1	Six1-Eya2 inh -77, CtBP-E1A inh -90, RORgamma inh 4.5µM, Gal4-VP16 FLuc 5.6µM
Cc1cc(C(=O)N/N=C/c2cc([N+](=O)[O-])ccc2O)c2ccccc2n1	Six1-Eya2 inh -92, RORgamma inh 2.8µM, p53 reactivator inconclusive, Gal4-VP16 FLuc 4.5µM
CN1CCN(C(=S)NC(=O)c2ccccc2Cl)CC1	RORgamma inh 14µM, Gal4-VP16 FLuc 18µM
COc1cc(O)c(C(CC(=O)N2CCCCC2)c2ccc3c(c2)OCO3)c(OC)c1 (configuration not stated)	RORgamma inh 14µM
CCC(=O)OCC(=O)C1(OC(=O)CC)C(C)CC2C3C(Cl)CC4=CC(=O)C=C[C@@]4(C)C3C(O)C[C@@]21C (some centres not stated)	RORgamma inh 13µM (no result: Six1-Eya2 inh, CtBP-E1A inh, p53 reactivator)
O=C(NC(=S)NNC(=O)c1ccco1)c1ccc(F)cc1	RORgamma inh 11µM, Gal4-VP16 FLuc inconclusive (no result: CtBP-E1A inh)
CN(CC(=O)NC(=O)NCc1ccco1)Cc1nc2ccccc2c(=O)[nH]1	RORgamma inh 1µM, Gal4-VP16 FLuc 3.5µM
CC1=NN(C(=O)Cn2nc([N+](=O)[O-])c(Br)c2C)C(O)(C(F)(F)F)C1 (configuration not stated)	RORgamma inh 10µM, Gal4-VP16 FLuc inconclusive
C=C(C)C(=O)OC[C@@H]1CCC[N@+]2(C)CCCCC12 (some centres not stated)	none (no result: Six1-Eya2 inh, CtBP-E1A inh, p53 reactivator)
CCN(CC)CCCNC(=O)c1ccc(S(=O)(=O)Nc2ccc(C)c(C)c2)cc1	p53 reactivator inconclusive (no result: RORgamma inh, Gal4-VP16 FLuc)
Cc1ccc(-c2nc3cnccn3c2Nc2c(C)cccc2C)o1	RORgamma inh 11µM
Cc1ccc(C(=O)Nc2ncc(C)s2)s1	RORgamma inh 7.1µM, Gal4-VP16 FLuc inconclusive (no result: p53 reactivator)
C#CCOCCOCCOCCNc1nc(N2CCN(C(=O)CCCCCCCCCCNC(=O)Cn3cc(CCCCCN)nn3)CC2)nc(N2CCN(C(=O)CCCCCCCCCCNC(=O)[C@H]([C@@H](C)CC)n3cc(CCCCCN)nn3)CC2)n1	none (no result: RORgamma inh, Gal4-VP16 FLuc)
COc1ccc(C(=O)N/N=C/c2c[nH]c3ccccc23)cc1	none (no result: p53 reactivator)
COc1cccc(/C=N/NC(=O)C(=O)N/N=C/c2cccc(OC)c2O)c1O	Six1-Eya2 inh inconclusive, CtBP-E1A inh inconclusive
COc1ccc(NC(=O)CN(C)C(=O)CCCc2nc3ccccc3c(=O)[nH]2)cc1	none (no result: RORgamma inh, Gal4-VP16 FLuc)
Cc1cc(/C=C2\SC(=S)N(C)C2=O)c(C)n1-c1ccccc1O	none (no result: RORgamma inh, p53 reactivator, Gal4-VP16 FLuc)
c1ccc(CN2CCN(c3ncnc4c3[nH]c3ccccc34)CC2)cc1	RORgamma inh inconclusive, Gal4-VP16 FLuc 15.8µM
Cc1cc(=O)oc2cc(OC3C=CC(C#CC(C)(C)C)OC3CO)ccc12 (configuration not stated)	none (no result: Six1-Eya2 inh, CtBP-E1A inh, p53 reactivator)
CC(=O)N1CCc2cc(S(=O)(=O)NCCC(=O)NCCc3ccc(C)cc3)ccc21	RORgamma inh inconclusive, Gal4-VP16 FLuc 3.55µM
O=C(Nc1ccc(NC(=O)C2CCCCC2)cn1)c1ccco1	RORgamma inh inconclusive, Gal4-VP16 FLuc 8.9µM
Oc1c(Cl)cc(Cl)cc1/C=C/c1ccc2cccc(O)c2n1	RORgamma inh 2.5µM, Gal4-VP16 FLuc 7.1µM
CO[C@H]1COC(=O)[C@H]2CCCN2C(=O)[C@@H](C)COC(=O)C/C=C\[C@@H]1C	none (no result: Six1-Eya2 inh, CtBP-E1A inh, p53 reactivator)
O=C(CCC(=O)N1CCN(S(=O)(=O)c2ccc3ccccc3c2)CC1)Nc1cc(Cl)cc(Cl)c1	none
CC(NC(=O)NC(N)=O)(C(F)(F)F)C(F)(F)F	none
c1ccc(-c2csc(NC3=NCCCCC3)n2)cc1	p53 reactivator inconclusive
O=c1[nH]c(CN(CCO)CCO)nc2c1C1(CCCCC1)Cc1ccccc1-2	RORgamma inh inconclusive
COc1ccc(C(=O)NC(=S)Nc2nc(-c3ccc(OC)c(Br)c3)cs2)cc1Br	none
CC(/C=N\NC(=O)Cn1c(C)nc2ccccc21)=C\c1ccccc1	Gal4-VP16 FLuc 13µM
COc1ccc(-c2cc(-c3ccc(OC)cc3)[nH]n2)cc1	RORgamma inh 1.3µM, p53 reactivator inconclusive, Gal4-VP16 FLuc 2µM
CC(C)n1c(-c2ccc(N(C)C)cc2)nc2ccccc21	Six1-Eya2 inh inconclusive, RORgamma inh 4µM, Gal4-VP16 FLuc 20µM
Cc1csc2c(N3CCN(C(=O)Nc4ccc(OC(F)(F)F)cc4)CC3)ncnc12	RORgamma inh inconclusive, Gal4-VP16 FLuc 13µM
CCN(CC(=O)Nc1ccc(C(=O)Nc2ccc(OC)cc2)cc1)Cc1nc2ccccc2c(=O)[nH]1	RORgamma inh 3.2µM, Gal4-VP16 FLuc inconclusive (no result: CtBP-E1A inh)
CC(C)N1CCc2c(sc(NC(=O)c3cc4cc([N+](=O)[O-])ccc4s3)c2C(N)=O)C1	RORgamma inh inconclusive, Gal4-VP16 FLuc inconclusive
CCOC(=S)NC(=O)c1sc2ccccc2c1Cl	RORgamma inh 1.3µM, Gal4-VP16 FLuc 5.6µM
CCCN1C=CC(=C2C(=O)c3ccccc3C2=O)C=C1	RORgamma inh 1.1µM, Gal4-VP16 FLuc 0.25µM
COC(=O)C(CCSC)NC(=O)c1cn(-c2ccc(OC)cc2)c(=O)c2ccccc12 (configuration not stated)	none
N/C(=N/O)c1nc(N2CCCC2)nc(N(c2ccccc2)c2ccccc2)n1	RORgamma inh 8.9µM
COc1ccc(/C=N/NC(=S)NC2CCS(=O)(=O)C2)cc1OC (configuration not stated)	RORgamma inh 15.8µM, Gal4-VP16 FLuc inconclusive
O=C(NC1CCCCC1)N1CCCCCC1	none
CCCC(=O)N1CCN(c2ccc(NC(=O)c3ccc(OCC)c([N+](=O)[O-])c3)cc2)CC1	none
CCC1CCCCN1CCCCOc1cccc(Cl)c1 (configuration not stated)	none
CN1CCN(C(c2ccc(F)cc2)c2ccc3cccnc3c2O)CC1 (configuration not stated)	none (no result: CtBP-E1A inh, RORgamma inh, p53 reactivator, Gal4-VP16 FLuc)
Nc1[nH]n(-c2ccccc2)c(=O)c1N=Nc1ccc2c(c1)OCO2	Six1-Eya2 inh inconclusive, RORgamma inh inconclusive, p53 reactivator inconclusive
CC(=O)CC(=O)Nc1ncc(C(F)(F)F)cc1Cl	none
Cc1ccc(OCCOCCn2ccnc2)c(Br)c1	RORgamma inh inconclusive
